For some of these results: Potency and affinity values are given separately. The source made the active and inactive calls. Unless noted, the rule behind the calls is not given here.
Key:
[1] = antimalarial activity against Dd2 strain (AID 2302;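 active = growth inhibition above 50% at the single 2 µM test dose, taken to imply half-maximal potency below 2 µM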;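 note: 0% = DMSO untreated growth and 100% = chloroquine plus artemisinin killed control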); conditions: P. falciparum Dd2 in RBCs, LDH growth readout, 72 h; at 2 µM; hits give high values
[2] = HepG2 cytotoxicity, primary screen, cytotoxicity control for P. falciparum antimalarial project, cell-based, ATP luminescence (AID 2303;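 active = inhibition above 50%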;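 note: 0% = DMSO wells and 100% = digitonin-killed cells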); conditions: HepG2 viability, 24-48 h, at 10 µM, hits give high values
[3] = biological target: L-lactate dehydrogenase (Plasmodium falciparum (isolate CDC / Honduras)) (UniProt Q27743); test: PfLDH activity inhibition – cell lysate, 3D7 strain, counter-screen for P. falciparum growth inhibition project (AID 2304);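 note: 0% = vehicle and 100% = reference inhibitor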; conditions: P. falciparum 3D7 crude extract, LDH APAD/NBT absorbance; at 2 µM; hits give high values
[4] = inhibition of 3D7 malaria parasite growth – strain 3D7 (AID 2306);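 note: 0% = DMSO wells and 100% = chloroquine plus artemisinin control wells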; conditions: P. falciparum 3D7 erythrocytic growth, LDH absorbance, 72 h; at 2 µM; hits give high values
[5] = biological target: Calcium-dependent protein kinase 1 (Plasmodium falciparum (isolate 3D7)) (UniProt P62344); test: PfCDPK1 kinase inhibitors, biochemical, TCAMS library (AID 1159585; cut-off not given, nearly all actives have IC50 up to about 0.98 µM;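 note: inhibitors leave more ATP so luminescence rises with inhibition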); conditions: recombinant PfCDPK1, Kinase-Glo ATP depletion luminescence
[6] = biological target: Plasmodium falciparum protein kinase 6 (PK6, PF3D7_1337100) (UniProt Q8IDW1); test: PfPK6 kinase inhibitors, biochemical, TCAMS library (AID 1159586); conditions: recombinant PfPK6, Kinase-Glo ATP depletion luminescence
[7] = biological target: Protein kinase 7 (PK7), Plasmodium falciparum 3D7 (PF3D7_0213400) (UniProt Q7YTF7); test: inhibition of Plasmodium PK7 catalytic activity – biochemical, TCAMS antimalarial set, Kinase-Glo luminescence (AID 1159587); conditions: recombinant PfPK7, Kinase-Glo ATP depletion luminescence
[8] = biological target: Calcium-dependent protein kinase 4 (Plasmodium falciparum (isolate 3D7)) (UniProt Q8IBS5); test: PfCDPK4 kinase inhibitors, biochemical, TCAMS library (AID 1159588; cut-off not given, nearly all actives have IC50 up to about 0.91 µM); conditions: recombinant PfCDPK4, Kinase-Glo ATP depletion luminescence
Chain of Calcium-dependent protein kinase 4 (Plasmodium falciparum (isolate 3D7)) (Q8IBS5 whole entry, looked up): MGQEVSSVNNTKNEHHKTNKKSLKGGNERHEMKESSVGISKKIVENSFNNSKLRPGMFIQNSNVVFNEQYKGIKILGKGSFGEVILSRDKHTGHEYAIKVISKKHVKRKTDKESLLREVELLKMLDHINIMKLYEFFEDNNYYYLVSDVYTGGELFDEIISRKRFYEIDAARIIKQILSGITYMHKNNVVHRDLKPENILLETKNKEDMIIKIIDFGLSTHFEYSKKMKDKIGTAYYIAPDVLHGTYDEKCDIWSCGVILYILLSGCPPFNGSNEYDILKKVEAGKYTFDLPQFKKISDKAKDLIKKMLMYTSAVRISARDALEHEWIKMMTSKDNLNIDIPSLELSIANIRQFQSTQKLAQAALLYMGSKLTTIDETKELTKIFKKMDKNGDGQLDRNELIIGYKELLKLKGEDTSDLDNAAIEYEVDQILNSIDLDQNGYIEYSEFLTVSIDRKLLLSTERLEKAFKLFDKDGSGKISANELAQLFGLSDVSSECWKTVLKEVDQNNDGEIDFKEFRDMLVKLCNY

Chain of Protein kinase 7 (PK7), Plasmodium falciparum 3D7 (PF3D7_0213400) (Q7YTF7 1-343): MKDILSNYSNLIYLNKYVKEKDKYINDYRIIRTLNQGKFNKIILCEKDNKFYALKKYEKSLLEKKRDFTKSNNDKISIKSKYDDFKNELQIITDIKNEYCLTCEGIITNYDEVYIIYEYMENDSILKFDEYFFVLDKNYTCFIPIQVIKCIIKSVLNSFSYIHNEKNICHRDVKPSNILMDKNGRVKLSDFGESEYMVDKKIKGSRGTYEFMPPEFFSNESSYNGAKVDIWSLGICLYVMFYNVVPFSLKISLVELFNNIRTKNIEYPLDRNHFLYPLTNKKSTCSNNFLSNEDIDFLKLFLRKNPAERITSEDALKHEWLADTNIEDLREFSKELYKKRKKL
Chain of L-lactate dehydrogenase (Plasmodium falciparum (isolate CDC / Honduras)) (Q27743 whole entry, looked up): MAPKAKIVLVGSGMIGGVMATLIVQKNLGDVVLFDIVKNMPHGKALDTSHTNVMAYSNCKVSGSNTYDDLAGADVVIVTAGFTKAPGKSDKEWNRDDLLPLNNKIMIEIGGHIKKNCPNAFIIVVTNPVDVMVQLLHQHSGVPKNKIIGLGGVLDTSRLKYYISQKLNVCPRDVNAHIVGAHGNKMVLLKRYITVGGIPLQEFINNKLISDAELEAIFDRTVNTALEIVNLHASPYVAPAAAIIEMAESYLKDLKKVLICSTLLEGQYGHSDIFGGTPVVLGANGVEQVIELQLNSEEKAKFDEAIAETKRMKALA
Chain of Calcium-dependent protein kinase 1 (Plasmodium falciparum (isolate 3D7)) (P62344 whole entry, looked up): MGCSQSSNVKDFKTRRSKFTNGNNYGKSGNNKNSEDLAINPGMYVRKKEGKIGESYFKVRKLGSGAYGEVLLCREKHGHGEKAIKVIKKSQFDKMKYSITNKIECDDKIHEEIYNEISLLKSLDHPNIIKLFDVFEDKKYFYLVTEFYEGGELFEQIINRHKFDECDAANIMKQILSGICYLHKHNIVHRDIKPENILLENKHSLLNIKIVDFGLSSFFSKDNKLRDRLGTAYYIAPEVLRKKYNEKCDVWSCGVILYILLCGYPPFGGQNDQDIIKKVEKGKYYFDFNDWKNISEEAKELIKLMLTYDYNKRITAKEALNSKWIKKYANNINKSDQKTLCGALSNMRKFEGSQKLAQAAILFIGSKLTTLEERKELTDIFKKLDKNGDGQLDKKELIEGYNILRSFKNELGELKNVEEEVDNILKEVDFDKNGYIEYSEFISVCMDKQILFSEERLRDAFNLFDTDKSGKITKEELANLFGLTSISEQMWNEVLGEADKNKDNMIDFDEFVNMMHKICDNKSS
Chain of Plasmodium falciparum protein kinase 6 (PK6, PF3D7_1337100) (Q8IDW1 1-305): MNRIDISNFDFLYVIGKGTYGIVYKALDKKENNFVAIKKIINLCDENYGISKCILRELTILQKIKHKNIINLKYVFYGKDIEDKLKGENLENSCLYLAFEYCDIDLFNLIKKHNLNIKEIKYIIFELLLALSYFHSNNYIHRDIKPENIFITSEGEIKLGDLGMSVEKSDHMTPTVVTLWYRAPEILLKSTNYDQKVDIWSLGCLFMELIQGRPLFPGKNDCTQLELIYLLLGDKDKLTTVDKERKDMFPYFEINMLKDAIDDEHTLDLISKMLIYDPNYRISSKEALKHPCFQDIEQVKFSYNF

CCN(c1ccccc1)S(=O)(=O)c1ccc(NC(=O)c2cc(-c3cc(C)ccc3O)n[nH]2)cc1
active: growth inhibition [1] 55% | growth inhibition [4] 99%
inactive: inhibition [2] 49% | inhibition [3] -3% | outcome [5] | outcome [6] | outcome [7] | outcome [8]

COc1ccc(CNCc2ccc(F)cc2)cc1-c1ccc(S(=O)(=O)NCCN2CCCC2)cc1
inactive: growth inhibition [1] 25% | inhibition [2] 38% | inhibition [3] 0% | outcome [5] | outcome [6] | outcome [7] | outcome [8]
active: growth inhibition [4] 91%

CN(CCc1ccccn1)Cc1ccc(-c2ccc(-c3nc4ccccc4[nH]3)s2)cc1
inactive: growth inhibition [1] 48% | inhibition [2] 29% | inhibition [3] 6% | outcome [5] | outcome [6] | outcome [7] | outcome [8]
active: growth inhibition [4] 100%

O=C(N[C@H]1CCN(Cc2ccc(OCCN3CCNCC3)c3ccccc23)C1)c1ccc(Cl)c(Cl)c1
active: growth inhibition [1] 99% | inhibition [2] 53% | growth inhibition [4] 100%
inactive: inhibition [3] -2% | outcome [5] | outcome [6] | outcome [7] | outcome [8]

COc1cccc(NC(=O)Nc2cc(-c3ccc4[nH]ncc4c3)cc3c2CNC3=O)c1
active: growth inhibition [1] 100% | growth inhibition [4] 98%
inactive: inhibition [2] 3% | inhibition [3] 5% | outcome [5] | outcome [6] | outcome [7] | outcome [8]

O=[N+]([O-])c1cccc(CNCC2CCN(Cc3ccc4ccccc4c3)CC2)c1
inactive: growth inhibition [1] 42% | inhibition [2] 18% | inhibition [3] 4% | outcome [5] | outcome [6] | outcome [7] | outcome [8]
active: growth inhibition [4] 100%

COc1ccc2ncc(F)c(CCN3CC[C@@H](CNCc4ccc5c(c4C)OCCO5)C3)c2n1
inactive: growth inhibition [1] 11% | inhibition [2] 17% | inhibition [3] 1% | outcome [5] | outcome [6] | outcome [7] | outcome [8]
active: growth inhibition [4] 94%

O=C(NCc1cccc(F)c1)Nc1ccc(-c2cccc(-c3nc4ccccc4[nH]3)c2)cc1
inactive: growth inhibition [1] 2% | inhibition [2] 14% | inhibition [3] 0% | outcome [5] | outcome [6] | outcome [7] | outcome [8]
active: growth inhibition [4] 86%

CCOc1cc(C(=O)NCc2ccc(Cl)c(Cl)c2)ccc1-c1nc2ccc(Cl)cc2[nH]1
active: growth inhibition [4] 97%
inactive: growth inhibition [1] 4% | inhibition [2] 10% | inhibition [3] -2% | outcome [5] | outcome [6] | outcome [7] | outcome [8]

Cc1cccc2[nH]c(-c3cccc(-c4ccc(NC(=O)C(C)CN(C)C)cc4)c3)nc12 (stereo not given)
active: growth inhibition [1] 100% | growth inhibition [4] 101%
inactive: inhibition [2] 29% | inhibition [3] -3% | outcome [5] | outcome [6] | outcome [7] | outcome [8]

CN(CC(=O)Nc1cc(C(F)(F)F)ccc1-n1cncn1)Cc1ccc2ccccc2c1
inactive: inhibition [2] 18% | inhibition [3] 3% | outcome [5] | outcome [6] | outcome [7] | outcome [8]
active: growth inhibition [1] 99% | growth inhibition [4] 98%

Oc1ccc2[nH]c(-c3cccs3)nc2c1CN1CCC(N2CCCC2)CC1
inactive: growth inhibition [1] 13% | inhibition [2] 6% | inhibition [3] -3% | outcome [5] | outcome [6] | outcome [7] | outcome [8]
active: growth inhibition [4] 100%

CCCCCCCCS(=O)(=O)NCCCC1CCN(CCCCCNC(=O)C=Cc2ccc(Cl)c(Cl)c2)CC1
active: inhibition [2] 100% | growth inhibition [4] 91%
inactive: growth inhibition [1] 26% | inhibition [3] 6% | outcome [5] | outcome [6] | outcome [7] | outcome [8]

O=C(NCCN1CCC(NC(=O)c2ccc(-c3ccccn3)s2)CC1)c1ccc(Cl)c(Cl)c1
inactive: growth inhibition [1] 48% | inhibition [2] 24% | inhibition [3] -5% | outcome [5] | outcome [6] | outcome [7] | outcome [8]
active: growth inhibition [4] 97%

CN1CCc2cc(O)c(NS(=O)(=O)c3ccc(-c4ccc(Cl)cc4)cc3)cc2CC1
active: growth inhibition [4] 104%
inactive: growth inhibition [1] 3% | inhibition [2] 7% | inhibition [3] 3% | outcome [5] | outcome [6] | outcome [7] | outcome [8]

COc1cc(C(C)C)ccc1C1CCN(CCCCNC(=O)c2ccc(NC(=O)c3ccc(Cl)cc3)cc2)CC1
inactive: inhibition [3] 3% | outcome [5] | outcome [6] | outcome [7] | outcome [8]
active: growth inhibition [1] 99% | inhibition [2] 100% | growth inhibition [4] 98%

CC(CN1CCN(C)CC1)C(=O)Nc1ccc(-c2cccc(-c3nc4ccc(C(F)(F)F)cc4[nH]3)c2)cc1 (stereo not given)
inactive: inhibition [2] 16% | inhibition [3] -6% | outcome [5] | outcome [6] | outcome [7] | outcome [8]
active: growth inhibition [1] 96% | growth inhibition [4] 99%

COCCCNC(=S)NN=C(C)c1ccccn1
active: growth inhibition [1] 99% | inhibition [2] 55% | growth inhibition [4] 100%
inactive: inhibition [3] 3% | outcome [5] | outcome [6] | outcome [7] | outcome [8]

O=C(Nc1ccc2c(c1)OCO2)NC1CCN(c2ccnc(Nc3ccc(F)cc3)n2)C1 (stereo not given)
active: growth inhibition [1] 89% | growth inhibition [4] 100%
inactive: inhibition [2] 5% | inhibition [3] 3% | outcome [5] | outcome [6] | outcome [7] | outcome [8]

COc1cccc(-c2cccc(NC(=O)C3CCN(Cc4ccc(O)cc4)CC3)c2)c1
active: growth inhibition [1] 97% | growth inhibition [4] 97%
inactive: inhibition [2] 9% | inhibition [3] 0% | outcome [5] | outcome [6] | outcome [7] | outcome [8]

Source: PubChem BioAssay
